# Data as given in PubChem BioAssay (Tox21).
# “And” between values parts separate entries of the source, which are not always exact repeats. Identical values can stand only once. Unmarked numbers belong to inactive results. Inconclusive results are not listed. Entries that show only a call come without a potency. The source made the active and inactive calls. Unless noted, calls follow the shape of the dose curve; as a rule, active = well fitted curve in the direction sought with a large enough effect in the repeat runs; inconclusive = weak or mixed curves; inactive = no such curve, though single readings can be large; an effect the other way counts as inactive or inconclusive.
# Key:
# [1] = qHTS assay to identify small molecule antagonists of the estrogen related receptor (ERR) signaling pathway from Tox21 library - cell viability counter screen (AID 1224834); also: nearly all actives have a fitted effect of over 30% in size
# How it was run: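 Fluorescence from CellTiter-Fluor gives the viability read-out, taken 30 min after reagent addition. Before that, ERR cells seeded 6 h earlier were incubated with compounds for 17.5 h at 37 C.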
# [2] = qHTS assay to identify small molecule agonists of the constitutive androstane receptor (CAR) signaling pathway - cell viability counter screen (AID 1224836); also: series mostly up to about 92 µM; nearly all actives have a fitted effect of over 45% in size
# How it was run: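 HepG2 cells stably carrying hCAR and a CYP2B6-2.2kb reporter were plated 4 h, then given compounds at 15 concentrations plus PK11195 (final 0.75 uM). After 23 h at 37 C, viability was read by CellTiter-Fluor fluorescence.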
# [3] = qHTS assay to identify small molecule antagonists of the constitutive androstane receptor (CAR) signaling pathway - cell viability counter screen (AID 1224837); also: series mostly up to about 92 µM; nearly all actives have a fitted effect of over 45% in size
# How it was run: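 HepG2-CYP2B6-hCAR cells, 2500/well, 4 hr pre-incubation; compound titration, 15 conc.; CITCO 50 nM final; 23 hr, 37 C/5% CO2; CellTiter-Fluor, fluorescence intensity.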
# [4] = biological target: Nuclear receptor subfamily 1 group I member 3 (Homo sapiens) (UniProt Q14994); experiment: qHTS assay to identify small molecule antagonists of the constitutive androstane receptor (CAR) signaling pathway (AID 1224838); also: nearly all actives have a fitted effect of over 40% in size
# How it was run: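 HepG2-CYP2B6-hCAR cells; 4 h pre-incubation; cpd (15 conc) + CITCO 50 nM final; 24 h, 37 C/5% CO2; ONE-Glo, luminescence.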
# [5] = biological target: Nuclear receptor subfamily 1 group I member 3 (Homo sapiens) (UniProt Q14994); experiment: qHTS assay to identify small molecule agonists of the constitutive androstane receptor (CAR) signaling pathway (AID 1224839); also: nearly all actives have a fitted effect of over 15% in size; also: potency is read from the fitted curve at half-maximal effect;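 as to activation: HepG2 cells stably carrying human CAR and a CYP2B6 luciferase reporter; series mostly up to about 92 µM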
# How it was run: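 HepG2 cells stably expressing hCAR and a CYP2B6-2.2kb luciferase reporter were treated with compounds at 15 concentrations plus 0.75 uM PK11195 (final) for 24 h at 37 C; luminescence was read after ONE-Glo addition.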
# [6] = qHTS assay to identify small molecule antagonists of the estrogen related receptor signaling pathway with the pleiotropic PPARgamma coactivator (PGC) from Tox21 10K library - cell viability counter screen (AID 1224840; active = well fitted cell-killing curve with a large enough effect in the repeat runs, not every such curve was filed as active; also: nearly all actives have a fitted effect of over 40% in size)
# How it was run: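 PGC/ERR cells, 2,000/well; 6 h pre-incubation 37 C/5% CO2; cpd in DMSO via pin tool; 17.5 h 37 C; CellTiter-Fluor, 30 min; fluorescence.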
# [7] = biological target: Thyrotropin receptor (Homo sapiens) (UniProt P16473); experiment: qHTS assay to identify small molecule agonists of the thyroid stimulating hormone receptor (TSHR) signaling pathway (AID 1224843; calls by dose curve; also: nearly all actives have a fitted effect of over 45% in size)
# How it was run: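 TSHR-HEK293 cells in agonist mode, 30 min room-temperature step, then cAMP measured by competitive HTRF (cAMP-d2 with anti-cAMP cryptate) after 1 h at room temperature. Tested at 15 concentrations in triplicate.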
# [8] = qHTS assay to identify small molecule agonists of the hypoxia (HIF-1) signaling pathway - cell viability counter screen (AID 1224844; calls by dose curve; also: nearly all actives have a fitted effect of over 50% in size)
# How it was run: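 ME-180 HRE-bla cells, 2,000/well, 0.5% dialyzed FBS; 5 hr settle, 17 hr compound at 37C/5% CO2; CCF4-AM reporter read first, then CellTiter-Glo luminescence after 30 min RT.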
# [9] = qHTS assay to identify small molecule agonists of H2AX (AID 1224845; active = well fitted activation curve with a large enough effect in the signal ratio in the repeat runs, not every such curve was filed as active; the % refers to the signal ratio)
# How it was run: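 Wild-type CHO-K1 cells, plated overnight, exposed 3hr at 37C to 15 concentrations (0.76% DMSO final). Lysed, then HTRF anti-pH2AX (S139) cryptate and anti-H2AX-d2 antibodies, 24 hr room temperature; 665/620 nm emission read.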
# [10] = qHTS assay to identify small molecule agonists of H2AX - cell viability counter screen (AID 1224847; calls by dose curve; also: top concentration of the series differs between compounds; nearly all actives have a fitted effect of over 30% in size)
# How it was run: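 Wild-type CHO-K1 cells (10% FBS medium) were plated overnight at 37C, exposed to compounds at 15 concentrations for 3 hr at 37C (0.76% DMSO final), and viability was read as CellTiter-Glo luminescence after 30 min at room temperature.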
# [11] = qHTS RealTime-Glo MT Cell Viability Assay in HepG2 cells - 24 hour (AID 1224867); also: nearly all actives have a fitted effect of over 50% in size
# How it was run: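 Cell number in HepG2 cultures estimated from NanoLuc luminescence generated by metabolic reduction of a prosubstrate by living cells. The homogeneous, nonlytic format allowed repeated reads at 0, 8, 16, 24, 32 and 40 h of compound exposure.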
# [12] = qHTS RealTime-Glo MT Cell Viability Assay in HEK293 cells - 32 hour (AID 1224868); also: top concentration of the series differs between compounds; nearly all actives have a fitted effect of over 50% in size
# How it was run: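 Homogeneous bioluminescent viability format in HEK293 cells (600 cells/well). Following 5 h at 37 C/5% CO2, 23 nL compound was pintooled; the signal was measured repeatedly during 40 h incubation.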
# [13] = A CellTox Green Cytotoxicity Assay to monitor cytotoxicity in HEK293 cells - 0 hour (AID 1224869); also: nearly all actives have a fitted effect of over 50% in size
# How it was run: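 Nonlytic real-time cytotoxicity: HEK293 + CellTox Green reagent plated, 5 h preincubation, pintool compound addition (23 nL in DMSO), 37 C for 40 h, fluorescence measured at successive time points.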
# [14] = qHTS assay to identify small molecule antagonists of the estrogen related receptor signaling pathway with the pleiotropic PPARgamma coactivator (PGC) from Tox21 10K library (AID 1224841; call rule not given here)
# How it was run: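 PGC/ERR cell line, 2,000 cells/well; 6 h pre-incubation 37 C/5% CO2; compounds (DMSO) pinned in; 18 h, 37 C; One-Glo, 30 min RT; luminescence.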
# [15] = qHTS assay to identify small molecule agonists of the estrogen related receptor signaling pathway with the pleiotropic PPARgamma coactivator (PGC) from Tox21 10K library (AID 1224842); also: nearly all actives have a fitted effect of over 15% in size
# How it was run: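 PGC/ERR reporter cell line, 2,000 cells per well, incubated 6 h at 37 C before 23 nL compound in DMSO was added. After 18 h at 37 C, One-Glo luminescence read following 30 min at room temperature.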
# [16] = qHTS assay to identify small molecule antagonists of the estrogen related receptor (ERR) signaling pathway from Tox21 library (AID 1224848); also: nearly all actives have a fitted effect of over 50% in size
# How it was run: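 ERR reporter cell line (from NTP) seeded 2,000 cells/well, rested 6 h at 37 C/5% CO2, then pin-dosed with compounds in DMSO. After 18 h at 37 C, ONE-Glo added; luminescence read after 30 min at room temperature.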
# [17] = qHTS assay to identify small molecule agonists of the hypoxia (HIF-1) signaling pathway (AID 1224846; active = well fitted activation curve with a large enough effect in the signal ratio in the repeat runs, not every such curve was filed as active; the % refers to the signal ratio)
# How it was run: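 Cell line: CellSensor HRE-bla ME-180; 2,000 cells/well; 0.5% dialyzed FBS; 5 h preincubation; DMSO compound pin transfer; 17 h, 37C, 5% CO2; CCF4-AM added; bla FRET signal scored for activation.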
# Chain of Thyrotropin receptor (Homo sapiens) (P16473 whole entry, looked up): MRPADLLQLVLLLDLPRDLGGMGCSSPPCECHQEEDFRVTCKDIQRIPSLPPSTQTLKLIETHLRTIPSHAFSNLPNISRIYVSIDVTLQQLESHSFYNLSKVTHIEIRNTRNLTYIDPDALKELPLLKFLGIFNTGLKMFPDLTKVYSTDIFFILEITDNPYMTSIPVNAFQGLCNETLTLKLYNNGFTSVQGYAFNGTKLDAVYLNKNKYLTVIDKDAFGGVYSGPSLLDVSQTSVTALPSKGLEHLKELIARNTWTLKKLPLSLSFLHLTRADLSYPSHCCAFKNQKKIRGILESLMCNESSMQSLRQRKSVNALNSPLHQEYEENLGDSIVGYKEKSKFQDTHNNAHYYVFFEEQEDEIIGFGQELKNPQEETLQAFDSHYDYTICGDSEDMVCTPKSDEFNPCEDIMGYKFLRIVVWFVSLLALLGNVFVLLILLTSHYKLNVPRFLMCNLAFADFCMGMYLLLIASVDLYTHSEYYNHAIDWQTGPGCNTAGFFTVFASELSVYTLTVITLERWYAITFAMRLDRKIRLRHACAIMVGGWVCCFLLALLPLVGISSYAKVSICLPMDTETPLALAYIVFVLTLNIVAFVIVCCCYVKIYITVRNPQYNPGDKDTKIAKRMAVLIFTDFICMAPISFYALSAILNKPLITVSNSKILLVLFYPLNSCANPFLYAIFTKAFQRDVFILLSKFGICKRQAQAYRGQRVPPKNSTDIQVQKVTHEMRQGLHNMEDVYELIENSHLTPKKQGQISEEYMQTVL
# Chain of Nuclear receptor subfamily 1 group I member 3 (Homo sapiens) (Q14994 whole entry, looked up): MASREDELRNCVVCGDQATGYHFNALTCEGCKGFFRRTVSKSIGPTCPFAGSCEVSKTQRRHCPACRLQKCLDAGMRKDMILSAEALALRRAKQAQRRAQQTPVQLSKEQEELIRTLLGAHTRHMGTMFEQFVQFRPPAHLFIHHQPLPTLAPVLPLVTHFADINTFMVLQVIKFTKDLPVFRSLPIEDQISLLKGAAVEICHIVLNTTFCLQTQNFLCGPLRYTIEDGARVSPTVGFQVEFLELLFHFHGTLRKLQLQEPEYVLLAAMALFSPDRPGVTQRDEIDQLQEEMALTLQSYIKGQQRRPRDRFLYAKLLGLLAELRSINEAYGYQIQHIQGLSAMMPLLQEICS
smiles,measurement,setting,value
CC[N+](C)(C)c1cccc(O)c1,Potency,[1],inactive
same,Potency,[2],inactive
same,Potency,[3],inactive
same,Potency,[4],inactive
same,Potency,[5],inactive
same,Potency,[6],inactive
same,Potency,[7],inactive
same,Potency,[8],inactive
same,outcome,[9],inactive
same,Potency,[10],inactive
same,Potency,[11],inactive
same,Potency,[12],inactive
same,Potency,[13],inactive
N[C@@H](C(=O)N[C@@H]1C(=O)N2C(C(=O)O)=C(Cl)CS[C@H]12)c1ccccc1,"viability change, negative = cytotoxic",[1],3.31% [at 8.39 µM]
same,"viability change, negative = cytotoxic",[2],0.971% [at 8.39 µM]
same,"activity change, negative = cytotoxicity",[3],8.33% [at 8.39 µM]
same,"activity, negative = inhibition",[4],-13.2% [at 8.39 µM]
same,activation,[5],-1.38% [at 8.39 µM]
same,"viability change, negative = cytotoxic",[6],10.3% [at 8.39 µM]
same,"activity, negative = inhibition",[14],-0.314% [at 8.39 µM]
same,activation,[15],-0.0958% [at 8.39 µM]
same,activation,[7],-0.277% [at 8.39 µM]
same,"activity change, negative = cytotoxicity",[8],1.81% [at 6.97 µM]
same,activation (H2AX phosphorylation),[9],0.237% [at 14 µM]
same,"activity change, negative = cytotoxicity",[10],-0.534% [at 14 µM]
same,"activity, negative = inhibition",[16],7.8% [at 8.39 µM]
same,"activity change, negative = cytotoxicity",[11],0.732% [at 6.97 µM]
same,cytotoxicity,[13],2.09% [at 6.97 µM]
CCCCOCCOCCOCc1cc2c(cc1CCC)OCO2,Potency,[1],inactive
same,Potency,[2],inactive
same,Potency,[3],inactive
same,Potency,[4],inactive
same,Potency,[5],7.79 µM (active) and 11.9 µM (active)
same,Potency,[6],inactive
same,Potency,[8],inactive
same,outcome,[9],inactive
same,outcome,[17],inactive
same,Potency,[10],inactive
same,Potency,[11],inactive
same,Potency,[13],inactive
Nc1cc(=O)[nH]c(N)n1,Potency,[1],inactive
same,Potency,[2],inactive
same,Potency,[3],inactive
same,Potency,[4],inactive
same,Potency,[5],inactive
same,Potency,[6],inactive
same,Potency,[7],inactive
same,Potency,[8],inactive
same,outcome,[9],inactive
same,Potency,[10],inactive
same,Potency,[11],inactive
same,Potency,[12],inactive
same,Potency,[13],inactive
NCCCNCCSP(=O)(O)O,"viability change, negative = cytotoxic",[1],2.57% [at 8.39 µM]
same,"viability change, negative = cytotoxic",[2],10.5% [at 8.39 µM]
same,"activity change, negative = cytotoxicity",[3],2.76% [at 8.39 µM]
same,"activity, negative = inhibition",[4],-1.02% [at 8.39 µM]
same,activation,[5],-1.23% [at 8.39 µM]
same,"viability change, negative = cytotoxic",[6],11.6% [at 8.39 µM]
same,activation,[7],0.0403% [at 8.39 µM]
same,"activity change, negative = cytotoxicity",[8],6.46% [at 6.97 µM]
same,activation (H2AX phosphorylation),[9],-3.9% [at 14 µM]
same,"activity change, negative = cytotoxicity",[10],-5.36% [at 14 µM]
same,"activity change, negative = cytotoxicity",[11],1.03% [at 6.97 µM]
same,"activity change, negative = cytotoxic",[12],3.62% [at 6.97 µM]
same,cytotoxicity,[13],-8.49% [at 6.97 µM]
C[C@@H]1CCN(C(=O)[C@H](CCCN=C(N)N)NS(=O)(=O)c2cccc3c2NC[C@H](C)C3)[C@@H](C(=O)O)C1,Potency,[1],inactive
same,Potency,[2],inactive
same,Potency,[3],inactive
same,Potency,[4],inactive
same,Potency,[5],inactive
same,Potency,[6],inactive
same,Potency,[14],inactive
same,outcome,[15],inactive
same,Potency,[7],inactive
same,outcome,[9],inactive
same,outcome,[17],inactive
same,Potency,[10],inactive
same,Potency,[16],inactive
same,Potency,[11],inactive
same,Potency,[12],inactive
same,Potency,[13],inactive
